The supplement of paper PMC11732987, “Enantioselective OTUD7B fragment discovery through chemoproteomics screening and high-throughput optimisation” (Communications Chemistry, 2025)

Tests used:
Experiment in all cases: log2 ratio of Biotin-Ahx-Ub-VS probe labelling (fragment/DMSO); higher = less target engagement (more negative = stronger competition), active = hit call of the paper (q ≤ 0.05, log2 ratio ≤ -1)
Conditions in all cases: compound concentration: 200 uM; treatment time: 3 h
USP34 = USP34 (UniProt Q70CQ2)
Summary of the method: (§1)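 Each value is an average log2 ratio of fragment to vehicle, tested by unpaired t-test. The underlying Spectronaut label-free quantities were global-median-normalised, and only proteins with ≥2 unique peptides were included. Triplicate HEK293T lysate samples (495 µg) were exposed to fragment at 200 µM or vehicle for 3 h, then to Biotin-Ahx-Ub-VS at 0.5 µM final for 1 h, before NeutrAvidin enrichment of labelled DUBs, LysC and trypsin digestion, and diaPASEF LC-MS/MS.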

USP36 = target: T1, USP36 (UniProt Q9P275)
T1 sequence (whole entry): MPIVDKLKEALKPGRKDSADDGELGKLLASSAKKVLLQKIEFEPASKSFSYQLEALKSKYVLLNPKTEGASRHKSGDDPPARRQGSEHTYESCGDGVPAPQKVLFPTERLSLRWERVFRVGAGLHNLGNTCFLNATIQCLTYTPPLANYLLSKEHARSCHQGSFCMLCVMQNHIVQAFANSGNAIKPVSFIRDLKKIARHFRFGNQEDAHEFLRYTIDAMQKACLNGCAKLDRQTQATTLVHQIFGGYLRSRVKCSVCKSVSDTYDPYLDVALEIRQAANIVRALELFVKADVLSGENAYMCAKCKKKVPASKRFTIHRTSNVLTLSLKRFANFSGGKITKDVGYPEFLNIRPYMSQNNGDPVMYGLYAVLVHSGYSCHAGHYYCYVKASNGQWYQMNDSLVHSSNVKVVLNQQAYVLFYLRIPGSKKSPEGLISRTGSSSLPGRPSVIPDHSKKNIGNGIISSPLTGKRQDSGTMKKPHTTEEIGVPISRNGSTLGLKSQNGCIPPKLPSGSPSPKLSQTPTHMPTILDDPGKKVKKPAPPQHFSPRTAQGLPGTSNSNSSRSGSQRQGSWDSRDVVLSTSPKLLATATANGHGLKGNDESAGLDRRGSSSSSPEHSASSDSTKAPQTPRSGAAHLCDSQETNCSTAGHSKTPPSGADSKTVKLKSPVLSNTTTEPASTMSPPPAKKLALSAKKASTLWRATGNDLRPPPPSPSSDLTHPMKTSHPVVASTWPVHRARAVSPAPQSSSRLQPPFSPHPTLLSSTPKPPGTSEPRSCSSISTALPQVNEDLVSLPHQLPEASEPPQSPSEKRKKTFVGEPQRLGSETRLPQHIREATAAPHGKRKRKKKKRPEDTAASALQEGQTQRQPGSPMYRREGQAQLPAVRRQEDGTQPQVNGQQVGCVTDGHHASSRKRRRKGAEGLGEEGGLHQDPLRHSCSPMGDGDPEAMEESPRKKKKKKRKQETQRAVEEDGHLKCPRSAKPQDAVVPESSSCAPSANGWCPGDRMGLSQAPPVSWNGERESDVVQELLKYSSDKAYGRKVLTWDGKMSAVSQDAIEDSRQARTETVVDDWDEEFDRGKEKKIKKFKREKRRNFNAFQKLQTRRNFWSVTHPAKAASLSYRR
Summary of the method: as §1

USP38 = target: T2, USP38 (UniProt Q8NB14)
T2 sequence (whole entry): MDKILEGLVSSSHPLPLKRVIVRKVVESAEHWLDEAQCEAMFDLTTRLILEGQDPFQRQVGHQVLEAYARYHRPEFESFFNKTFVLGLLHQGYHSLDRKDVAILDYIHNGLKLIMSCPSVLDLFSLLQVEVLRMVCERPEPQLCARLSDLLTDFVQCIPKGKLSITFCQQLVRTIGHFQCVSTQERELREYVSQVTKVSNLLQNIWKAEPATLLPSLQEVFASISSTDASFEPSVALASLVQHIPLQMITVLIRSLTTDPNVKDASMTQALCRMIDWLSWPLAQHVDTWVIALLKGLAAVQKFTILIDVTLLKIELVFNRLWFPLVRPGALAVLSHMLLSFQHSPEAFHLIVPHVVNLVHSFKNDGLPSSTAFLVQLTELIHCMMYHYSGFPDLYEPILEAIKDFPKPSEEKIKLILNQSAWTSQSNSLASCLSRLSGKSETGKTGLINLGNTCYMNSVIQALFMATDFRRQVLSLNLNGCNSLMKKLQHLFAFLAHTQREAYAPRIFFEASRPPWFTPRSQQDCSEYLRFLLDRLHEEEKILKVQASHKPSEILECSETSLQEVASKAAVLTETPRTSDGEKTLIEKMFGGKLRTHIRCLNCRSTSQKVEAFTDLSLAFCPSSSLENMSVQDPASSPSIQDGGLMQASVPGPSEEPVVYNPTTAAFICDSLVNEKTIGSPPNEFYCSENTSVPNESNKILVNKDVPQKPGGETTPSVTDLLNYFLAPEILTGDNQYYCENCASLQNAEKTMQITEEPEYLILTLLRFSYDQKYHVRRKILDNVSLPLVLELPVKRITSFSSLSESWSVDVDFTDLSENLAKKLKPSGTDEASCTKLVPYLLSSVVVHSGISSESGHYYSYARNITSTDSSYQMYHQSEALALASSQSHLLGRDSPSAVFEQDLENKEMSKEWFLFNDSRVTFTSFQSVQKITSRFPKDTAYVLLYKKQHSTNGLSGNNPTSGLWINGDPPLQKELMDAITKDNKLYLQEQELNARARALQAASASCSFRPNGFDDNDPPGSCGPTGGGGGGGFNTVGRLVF
Summary of the method: as §1

USP39 = target: T3, USP39 (UniProt Q53GS9)
T3 sequence (whole entry): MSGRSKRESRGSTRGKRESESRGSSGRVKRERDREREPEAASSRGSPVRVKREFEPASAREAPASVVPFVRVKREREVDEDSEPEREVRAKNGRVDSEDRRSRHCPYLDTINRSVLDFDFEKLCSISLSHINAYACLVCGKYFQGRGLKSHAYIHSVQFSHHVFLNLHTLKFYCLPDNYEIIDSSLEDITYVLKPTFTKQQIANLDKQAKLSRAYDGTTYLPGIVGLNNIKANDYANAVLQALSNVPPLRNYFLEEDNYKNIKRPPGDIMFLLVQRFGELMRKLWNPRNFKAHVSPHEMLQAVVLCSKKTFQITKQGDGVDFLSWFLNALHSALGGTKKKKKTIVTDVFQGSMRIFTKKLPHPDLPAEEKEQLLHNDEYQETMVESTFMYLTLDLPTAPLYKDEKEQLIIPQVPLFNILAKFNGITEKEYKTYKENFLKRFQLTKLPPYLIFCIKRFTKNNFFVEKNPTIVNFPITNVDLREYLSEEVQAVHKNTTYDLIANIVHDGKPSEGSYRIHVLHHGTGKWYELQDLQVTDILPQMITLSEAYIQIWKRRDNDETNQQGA
Summary of the method: as §1

USP4 = target: T4, USP4 (UniProt Q13107)
T4 sequence (whole entry): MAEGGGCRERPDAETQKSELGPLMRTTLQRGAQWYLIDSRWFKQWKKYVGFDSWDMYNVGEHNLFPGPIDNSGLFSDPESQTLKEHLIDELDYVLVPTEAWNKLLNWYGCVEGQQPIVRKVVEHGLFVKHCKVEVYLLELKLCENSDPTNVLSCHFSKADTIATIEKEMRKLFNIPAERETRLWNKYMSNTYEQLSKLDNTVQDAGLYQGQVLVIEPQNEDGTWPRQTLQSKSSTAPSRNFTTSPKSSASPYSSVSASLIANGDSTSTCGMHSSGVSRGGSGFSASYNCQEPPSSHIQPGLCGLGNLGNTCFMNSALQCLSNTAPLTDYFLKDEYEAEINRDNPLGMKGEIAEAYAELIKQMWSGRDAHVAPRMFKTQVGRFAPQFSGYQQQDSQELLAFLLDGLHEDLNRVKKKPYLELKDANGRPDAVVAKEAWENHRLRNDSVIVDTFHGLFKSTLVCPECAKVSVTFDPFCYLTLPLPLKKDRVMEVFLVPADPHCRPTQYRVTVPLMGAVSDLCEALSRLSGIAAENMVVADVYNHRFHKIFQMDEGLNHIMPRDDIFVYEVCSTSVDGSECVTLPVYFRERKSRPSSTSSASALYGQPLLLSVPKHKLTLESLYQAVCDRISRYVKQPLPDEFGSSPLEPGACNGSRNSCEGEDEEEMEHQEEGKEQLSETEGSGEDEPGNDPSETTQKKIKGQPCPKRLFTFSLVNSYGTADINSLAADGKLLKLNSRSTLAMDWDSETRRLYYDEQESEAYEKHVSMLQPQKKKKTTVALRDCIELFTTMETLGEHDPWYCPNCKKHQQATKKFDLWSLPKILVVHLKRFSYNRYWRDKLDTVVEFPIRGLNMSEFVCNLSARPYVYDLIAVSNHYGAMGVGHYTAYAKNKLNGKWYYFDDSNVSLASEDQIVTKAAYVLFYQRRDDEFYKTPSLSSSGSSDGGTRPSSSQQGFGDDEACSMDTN
Summary of the method: as §1

Measured: log2 ratio of Biotin-Ahx-Ub-VS probe labelling

Sequence of USP34 (Q70CQ2 whole entry, the tested form may be a part): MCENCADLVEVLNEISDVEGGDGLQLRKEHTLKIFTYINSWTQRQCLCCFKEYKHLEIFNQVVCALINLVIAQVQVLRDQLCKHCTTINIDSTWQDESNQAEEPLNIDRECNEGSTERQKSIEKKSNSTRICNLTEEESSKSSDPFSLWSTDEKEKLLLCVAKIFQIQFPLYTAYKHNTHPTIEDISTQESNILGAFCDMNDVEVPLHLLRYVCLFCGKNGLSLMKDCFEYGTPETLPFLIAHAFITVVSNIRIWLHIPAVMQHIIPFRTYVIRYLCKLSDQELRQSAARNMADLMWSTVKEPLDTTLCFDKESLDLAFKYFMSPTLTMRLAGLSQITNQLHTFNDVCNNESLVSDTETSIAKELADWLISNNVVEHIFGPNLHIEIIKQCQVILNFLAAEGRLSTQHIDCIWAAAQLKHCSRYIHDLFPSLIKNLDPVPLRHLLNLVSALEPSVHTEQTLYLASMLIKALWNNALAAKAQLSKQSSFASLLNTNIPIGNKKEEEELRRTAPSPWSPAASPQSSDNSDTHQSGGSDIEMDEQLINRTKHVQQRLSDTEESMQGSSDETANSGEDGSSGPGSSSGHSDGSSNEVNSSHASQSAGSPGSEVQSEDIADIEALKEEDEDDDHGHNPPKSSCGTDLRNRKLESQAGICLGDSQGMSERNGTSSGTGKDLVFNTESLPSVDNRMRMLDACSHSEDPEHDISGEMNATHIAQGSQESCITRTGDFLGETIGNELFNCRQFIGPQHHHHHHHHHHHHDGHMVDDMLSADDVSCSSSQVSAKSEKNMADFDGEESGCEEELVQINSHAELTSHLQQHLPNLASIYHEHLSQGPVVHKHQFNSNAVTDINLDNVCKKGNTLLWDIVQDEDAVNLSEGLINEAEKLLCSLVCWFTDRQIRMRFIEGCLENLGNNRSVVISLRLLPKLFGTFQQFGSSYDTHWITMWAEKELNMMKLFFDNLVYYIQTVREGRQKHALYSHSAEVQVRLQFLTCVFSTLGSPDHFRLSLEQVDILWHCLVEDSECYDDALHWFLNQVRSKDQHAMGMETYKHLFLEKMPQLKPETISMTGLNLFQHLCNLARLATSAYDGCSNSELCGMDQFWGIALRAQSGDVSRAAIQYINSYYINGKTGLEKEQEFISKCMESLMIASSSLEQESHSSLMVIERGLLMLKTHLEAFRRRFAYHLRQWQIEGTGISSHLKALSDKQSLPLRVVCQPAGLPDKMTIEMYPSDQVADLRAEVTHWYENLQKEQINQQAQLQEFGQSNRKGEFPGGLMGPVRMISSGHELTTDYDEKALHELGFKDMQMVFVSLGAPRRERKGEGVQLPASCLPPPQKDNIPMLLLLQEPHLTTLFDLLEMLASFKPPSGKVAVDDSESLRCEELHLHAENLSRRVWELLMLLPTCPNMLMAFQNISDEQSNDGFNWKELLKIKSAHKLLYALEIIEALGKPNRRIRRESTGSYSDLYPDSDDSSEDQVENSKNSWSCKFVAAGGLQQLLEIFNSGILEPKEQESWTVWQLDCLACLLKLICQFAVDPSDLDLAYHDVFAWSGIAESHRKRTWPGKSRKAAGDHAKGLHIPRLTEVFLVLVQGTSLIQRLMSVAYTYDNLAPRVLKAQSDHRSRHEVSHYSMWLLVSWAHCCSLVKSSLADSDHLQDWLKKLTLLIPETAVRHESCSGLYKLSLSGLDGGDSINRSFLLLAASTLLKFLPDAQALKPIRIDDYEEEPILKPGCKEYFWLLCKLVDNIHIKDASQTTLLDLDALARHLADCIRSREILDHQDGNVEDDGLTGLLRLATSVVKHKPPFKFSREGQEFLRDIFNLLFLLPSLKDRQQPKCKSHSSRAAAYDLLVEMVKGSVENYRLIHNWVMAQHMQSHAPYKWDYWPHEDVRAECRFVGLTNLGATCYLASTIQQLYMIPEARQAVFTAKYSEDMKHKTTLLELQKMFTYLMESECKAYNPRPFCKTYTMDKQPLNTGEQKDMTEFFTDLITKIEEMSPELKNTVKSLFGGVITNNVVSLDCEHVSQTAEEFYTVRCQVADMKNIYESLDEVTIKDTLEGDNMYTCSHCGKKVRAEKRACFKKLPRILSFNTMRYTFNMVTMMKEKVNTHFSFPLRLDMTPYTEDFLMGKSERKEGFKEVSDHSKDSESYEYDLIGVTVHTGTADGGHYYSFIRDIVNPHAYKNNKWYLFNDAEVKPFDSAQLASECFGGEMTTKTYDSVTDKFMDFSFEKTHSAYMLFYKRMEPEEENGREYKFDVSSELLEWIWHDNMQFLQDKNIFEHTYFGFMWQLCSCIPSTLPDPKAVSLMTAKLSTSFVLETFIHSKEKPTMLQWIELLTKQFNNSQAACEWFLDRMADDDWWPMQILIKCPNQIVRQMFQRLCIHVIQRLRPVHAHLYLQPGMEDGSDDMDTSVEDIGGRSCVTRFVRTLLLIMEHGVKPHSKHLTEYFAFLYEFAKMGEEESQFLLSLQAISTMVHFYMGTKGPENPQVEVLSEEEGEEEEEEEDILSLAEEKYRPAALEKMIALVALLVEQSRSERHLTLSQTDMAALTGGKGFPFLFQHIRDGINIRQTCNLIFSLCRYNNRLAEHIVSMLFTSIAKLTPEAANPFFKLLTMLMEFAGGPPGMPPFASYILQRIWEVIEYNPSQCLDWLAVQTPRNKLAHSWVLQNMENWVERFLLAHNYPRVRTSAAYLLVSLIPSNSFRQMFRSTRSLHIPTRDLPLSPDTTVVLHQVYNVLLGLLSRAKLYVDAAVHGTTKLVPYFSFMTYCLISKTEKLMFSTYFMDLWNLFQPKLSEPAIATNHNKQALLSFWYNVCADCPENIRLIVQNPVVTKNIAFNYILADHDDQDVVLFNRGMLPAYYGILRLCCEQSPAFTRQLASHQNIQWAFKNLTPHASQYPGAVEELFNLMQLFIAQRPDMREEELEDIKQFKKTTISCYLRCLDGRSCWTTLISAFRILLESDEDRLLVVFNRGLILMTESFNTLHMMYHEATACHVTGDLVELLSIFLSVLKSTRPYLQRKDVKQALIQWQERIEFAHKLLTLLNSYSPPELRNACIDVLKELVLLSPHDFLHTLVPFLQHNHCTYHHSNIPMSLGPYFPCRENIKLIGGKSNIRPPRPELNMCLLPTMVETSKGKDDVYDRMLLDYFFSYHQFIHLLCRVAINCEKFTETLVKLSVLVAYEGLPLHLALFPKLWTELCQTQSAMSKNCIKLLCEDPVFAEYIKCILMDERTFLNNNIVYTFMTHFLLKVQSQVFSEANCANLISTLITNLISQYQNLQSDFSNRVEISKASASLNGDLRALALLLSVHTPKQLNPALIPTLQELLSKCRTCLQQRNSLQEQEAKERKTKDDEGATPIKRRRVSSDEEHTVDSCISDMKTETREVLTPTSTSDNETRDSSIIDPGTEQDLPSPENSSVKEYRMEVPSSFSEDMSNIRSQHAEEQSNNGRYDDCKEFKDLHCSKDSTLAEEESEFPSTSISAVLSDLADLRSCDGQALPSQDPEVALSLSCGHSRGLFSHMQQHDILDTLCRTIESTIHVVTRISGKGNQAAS

O=C(CCl)Nc1cc(Cl)ccc1C(=O)O
inactive: USP34 0.243 | USP36 0.209 | USP38 0.105 | USP39 0.562 | USP4 0.12
